These results are taken from PubChem BioAssay (NCI).

Test systems include SR leukemia; OVCAR-8 ovarian; OVCAR-5 ovarian; OVCAR-4 ovarian; SK-OV-3 ovarian; IGROV1 ovarian; OVCAR-3 ovarian; HS 578T breast; NCI/ADR-RES ovarian; T-47D breast; BT-549 breast; MDA-MB-435 melanoma; SW-620 colon; MCF7 breast; HCT-116 colon; HCC-2998 colon; KM12 colon; RPMI-8226 leukemia.
Holding throughout (assay): NCI-60 one-dose screen, 48 h (100 = growth as untreated, 0 = no growth, -100 = all killed)
Common to all, as to conditions: 10 µM unless noted

This is part of a sample that, as a whole, favours compounds with a hit. Of some 83,000 tested, about 20% had one in any assay.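 For each line, cells grew in 96-well plates with the test compound present at a single concentration for 48 hours.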 Values without a mark were called inactive. Calls of active or inactive are those of the source. The calls were made as follows: active = growth percent below 10; inactive = the rest.

For `CC(=O)Nc1ccc(-c2cc3c(NCc4ccc(F)cc4)ncnc3s2)cc1`, the growth was 77.2% in the test with SR leukemia; 26.9% with OVCAR-8 ovarian; 78.1% with OVCAR-5 ovarian; 44.5% in the test with OVCAR-4 ovarian; 69.5% with SK-OV-3 ovarian; 61.1% in the test on IGROV1 ovarian. In addition, the growth in the test with OVCAR-3 ovarian is 81.6%; in the test on HS 578T breast it was 70.3%; in the test on NCI/ADR-RES ovarian, 69.4%; in the test on T-47D breast it was 74%; with BT-549 breast, 71.7%; in the test on MDA-MB-435 melanoma it was 93%. For the same compound, the growth with SW-620 colon is 97.7%; in the test on MCF7 breast, 75.7%; in the test with HCT-116 colon it was 80.7%; in the test with HCC-2998 colon it was 90.1%; with KM12 colon, 99.3%.

As to `CCCCN(Cc1ccc(C(=O)NO)cc1)C(=O)Nc1ccc(OCCCCCCCCCn2cc(CCCCC(=O)N[C@H](C(=O)N3C[C@H](O)C[C@H]3C(=O)NCc3ccc(-c4scnc4C)cc3)C(C)(C)C)nn2)cc1`, the growth with SR leukemia is 12.9%; with OVCAR-8 ovarian, 50.3%; in the test with OVCAR-5 ovarian it was 96.8%; with OVCAR-4 ovarian, 49.3%; in the test on SK-OV-3 ovarian it was 53.9%; with IGROV1 ovarian, 16.8%. Also, the growth with OVCAR-3 ovarian was 3.45% (active); with HS 578T breast it was 40.8%; with NCI/ADR-RES ovarian, 97.3%; in the test with T-47D breast, 32.2%; in the test on BT-549 breast, 42.2%; in the test with MDA-MB-435 melanoma, 34.8%. Moreover, the growth is 30.7% with SW-620 colon; 8.44% (active) in the test with MCF7 breast; 20.9% in the test on HCT-116 colon; 57.2% with HCC-2998 colon; 22.1% in the test with KM12 colon.

For `COc1cc(-c2ccc(N=Nc3c(O)c(C(=O)Nc4ccccc4OC)cc4ccccc34)c(OC)c2)ccc1N=Nc1c(O)c(C(=O)Nc2ccccc2OC)cc2ccccc12`, the growth in the test on SR leukemia was 41.8%; with RPMI-8226 leukemia it was 97.2%; with OVCAR-5 ovarian, 99.6%; in the test with SK-OV-3 ovarian, 103%; with IGROV1 ovarian, 88.3%; in the test on OVCAR-3 ovarian, 99.3%. Also, the growth in the test with HS 578T breast is 84.8%; in the test on NCI/ADR-RES ovarian, 96.4%; with T-47D breast, 103%; in the test on BT-549 breast, 90.2%; in the test with MDA-MB-435 melanoma, 99.9%; in the test on SW-620 colon, 91.8%. The growth was 91.1% with MCF7 breast, 81.8% in the test on HCT-116 colon, 97.7% with HCC-2998 colon and 94.8% in the test on KM12 colon.

For `O=C1/C(=C/c2ccc([N+](=O)[O-])cc2)COc2ccc(O)c(O)c21`, the growth in the test with SR leukemia was -1.74% (active); in the test on OVCAR-8 ovarian it was 14.2%; in the test with OVCAR-5 ovarian it was -68.6% (active); in the test on OVCAR-4 ovarian it was 6.56% (active); in the test with SK-OV-3 ovarian, 89.2%; in the test with IGROV1 ovarian, -40% (active). Further, the growth with HS 578T breast was 4.58% (active); with NCI/ADR-RES ovarian, 11.1%; in the test on T-47D breast, -5.74% (active); with BT-549 breast, 24.3%; with MDA-MB-435 melanoma, 0.103% (active); in the test on SW-620 colon it was -40.6% (active). Moreover, the growth in the test on MCF7 breast is 8.42% (active); with HCT-116 colon, -34.3% (active); in the test on HCC-2998 colon, -77.8% (active); in the test on KM12 colon, -55.3% (active).

As to `COc1ccc(/C=C2\COc3ccc(O)cc3C2=O)cc1OC`, the growth in the test on SR leukemia was 1.44% (active); in the test with OVCAR-8 ovarian, 46.4%; in the test with OVCAR-5 ovarian, 86.8%; with OVCAR-4 ovarian, 92.8%; in the test with SK-OV-3 ovarian it was 93.1%; with IGROV1 ovarian, 89.5%. In addition, the growth was 28.4% with OVCAR-3 ovarian; 98.4% in the test on NCI/ADR-RES ovarian; 73% in the test on T-47D breast; 75.7% in the test with BT-549 breast; 24.4% in the test with MDA-MB-435 melanoma; 10.6% in the test with SW-620 colon. Besides, the growth in the test on MCF7 breast was 27.3%; in the test on HCT-116 colon it was 11.7%; in the test on HCC-2998 colon, 121%; in the test with KM12 colon, 20.2%.

On to `O=C(O)c1ccccc1C(=O)Nc1ccc(Cl)cc1`, for which the growth in the test on SR leukemia was 80.4%; with OVCAR-8 ovarian it was 87.7%; in the test on OVCAR-5 ovarian, 103%; with OVCAR-4 ovarian, 110%; with SK-OV-3 ovarian it was 109%; in the test on IGROV1 ovarian, 102%. Moreover, the growth in the test with OVCAR-3 ovarian is 110%; in the test on HS 578T breast, 132%; with NCI/ADR-RES ovarian, 104%; with T-47D breast it was 87.2%; with MDA-MB-435 melanoma it was 85.7%; with SW-620 colon it was 93%. Further, the growth with MCF7 breast was 103%; in the test on HCT-116 colon, 96.3%; in the test with HCC-2998 colon it was 92.6%; with KM12 colon, 85.8%.

Regarding `O=C(CC12CC3CC(CC(C3)C1)C2)NCCOCCOCCOCCNC(=O)c1cc2c(o1)C(=O)c1ccccc1C2=O`, the growth is 7.13% (active) in the test with SR leukemia; 12.4% in the test on OVCAR-8 ovarian; -87.9% (active) in the test on OVCAR-5 ovarian; -95.9% (active) with OVCAR-4 ovarian; -10.8% (active) in the test on IGROV1 ovarian; -42.9% (active) in the test with OVCAR-3 ovarian. The growth in the test with HS 578T breast is -27.2% (active); with NCI/ADR-RES ovarian, -15% (active); in the test with T-47D breast, 1.06% (active); in the test with BT-549 breast, -90.6% (active); in the test with MDA-MB-435 melanoma it was -96.8% (active); in the test on SW-620 colon, -10.6% (active). Further, the growth is -67.2% (active) in the test with MCF7 breast, -19.6% (active) in the test with HCT-116 colon, -73.7% (active) in the test with HCC-2998 colon and 2.29% (active) in the test on KM12 colon.

For `N#Cc1cnn2c(-c3ccc(Cl)cc3)nc(NCCc3ccccc3)nc12`, the growth with SR leukemia was 83.5%; in the test on OVCAR-8 ovarian, 88.8%; in the test on OVCAR-5 ovarian it was 101%; with OVCAR-4 ovarian, 85.7%; with SK-OV-3 ovarian it was 74.5%; in the test on IGROV1 ovarian, 83.4%. Besides, the growth in the test with OVCAR-3 ovarian is 99.2%; in the test on T-47D breast it was 50.9%; in the test on BT-549 breast, 100%; with MDA-MB-435 melanoma it was 101%; with SW-620 colon it was 98.1%; in the test with MCF7 breast, 79.7%. The results for the growth in the test with HCT-116 colon, in the test on HCC-2998 colon and in the test on KM12 colon were 81.5%, 106% and 88%, respectively.

For the compound `CCn1c(Sc2nnc(NC(=O)CCN3CCCC3)s2)nc2c1c(=O)n(C)c(=O)n2C`, the growth in the test with SR leukemia was 111%; in the test on OVCAR-8 ovarian, 103%; with OVCAR-5 ovarian, 98.3%; in the test with OVCAR-4 ovarian, 105%; in the test on IGROV1 ovarian, 115%; with OVCAR-3 ovarian it was 109%. For the same compound, the growth with HS 578T breast is 100%; in the test with NCI/ADR-RES ovarian, 109%; in the test with T-47D breast, 102%; with BT-549 breast, 110%; with MDA-MB-435 melanoma, 107%; with SW-620 colon, 105%. Moreover, the growth in the test with MCF7 breast is 105%; with HCT-116 colon it was 105%; in the test on HCC-2998 colon, 114%; with KM12 colon it was 109%.

Turning to `Nc1nc(Nc2ccc(Cl)cc2)nn1S(=O)(=O)c1ccc(-c2ccc(F)cc2)cc1`, the growth in the test with SR leukemia is 85.5%; in the test on OVCAR-8 ovarian, 83.8%; in the test with OVCAR-5 ovarian, 85.7%; in the test on OVCAR-4 ovarian, 89.4%; in the test with IGROV1 ovarian, 76.2%; in the test with OVCAR-3 ovarian, 92.1%. The growth with HS 578T breast is 79.6%; in the test with NCI/ADR-RES ovarian, 83.3%; in the test on T-47D breast, 68.6%; with BT-549 breast, 108%; in the test with MDA-MB-435 melanoma, 91%; with SW-620 colon, 95.5%. For the same compound, the growth was 58.2% in the test on MCF7 breast, 75.1% with HCT-116 colon, 82.9% in the test with HCC-2998 colon and 61.2% in the test on KM12 colon.

For the compound `O=C(/C=C/c1ccccc1)c1ccc2ccccc2c1`, the growth in the test with SR leukemia was 48.1%; in the test on OVCAR-8 ovarian, 100%; in the test with OVCAR-5 ovarian, 106%; in the test on OVCAR-4 ovarian, 97%; in the test with SK-OV-3 ovarian, 103%; in the test on IGROV1 ovarian, 76.2%. The growth with HS 578T breast is 145%; in the test with NCI/ADR-RES ovarian, 101%; in the test with T-47D breast, 47.4%; with MDA-MB-435 melanoma, 103%; in the test on MCF7 breast it was 49.9%; in the test with HCT-116 colon, -5.91% (active). For the same compound, the growth in the test on KM12 colon is 93.2%.
